Compound activity (PubChem BioAssay)
The list is not random: actives were taken first. Their share in the collection is about 4.8%.
ssDAF12 agonist – S. stercoralis DAF-12 nuclear receptor activators, primary screen, cell-based, luminescence, HEK293, GRIP1 co-expression, lit1-tk-luc; activation, % at 6.8 µM; Nuclear hormone receptor DAF-12 (Strongyloides stercoralis); HEK293 ssDAF-12/GRIP1 lit1-tk-luc reporter; % of 3 µM dafachronic acid response; AID 652126, 2013; 1% of 370,000 active;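 active = activation above the mean over all tested compounds plus 3 SD, cut at about 0.9% in these data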;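 also: 0% = DMSO-only wells and 100% = 3 µM delta7-dafachronic acid wells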
DAX1 inh-1 – DAX1 (NR0B1) inhibitors on StAR promoter, primary screen, cell-based, luminescence, SF-1 (NR5A1), full-length DAX-1; inhibition, % at 6.8 µM; 1.1% of 370,000 active; HEK293T StAR-luciferase reporter, SF-1/DAX-1 repression relief;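 active = inhibition above the mean over all tested compounds plus 3 SD, cut at about 3.6% in these data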;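 also: 0% = DAX-1 cells with DMSO and 100% = cells lacking DAX-1 with DMSO; higher inhibition means more luminescence from relief of DAX-1 repression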
DAX1 inh-2 – DAX1 (NR0B1) inhibitors, primary screen, cell-based, HEK293, Gal4-DAX1, luciferase luminescence. HEK293 Gal4-DAX1 luciferase reporter. inhibition, % at 6.75 µM. 0.99% of 340,000 active. AID 504766, 2011;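 active = inhibition above the mean over all tested compounds plus 3 SD, cut at about 4.2% in these data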;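 also: 0% = DAX1-transfected cells with DMSO and 100% = empty-vector control cells with DMSO; inhibition shows as a rise in luminescence from relieved DAX1 repression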
Rev-erbA mod – modulators of Rev-erb alpha DNA binding, primary screen, biochemical, FITC-DNA, fluorescence polarization, uHTS. Nuclear receptor subfamily 1 group D member 1 (Homo sapiens), P20393. Rev-erbα–FITC-DNA binding, 90 min. activity, % at 10 µM. 0.79% of 370,000 active. AID 1259318, 2017;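 active = activity above about 14%, limit read from the data; passing the limit was not always enough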;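 also: 0% = DMSO wells with 35 nM protein and 100% = DMSO wells with 750 nM protein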
Target sequence (P20393 whole entry, looked up): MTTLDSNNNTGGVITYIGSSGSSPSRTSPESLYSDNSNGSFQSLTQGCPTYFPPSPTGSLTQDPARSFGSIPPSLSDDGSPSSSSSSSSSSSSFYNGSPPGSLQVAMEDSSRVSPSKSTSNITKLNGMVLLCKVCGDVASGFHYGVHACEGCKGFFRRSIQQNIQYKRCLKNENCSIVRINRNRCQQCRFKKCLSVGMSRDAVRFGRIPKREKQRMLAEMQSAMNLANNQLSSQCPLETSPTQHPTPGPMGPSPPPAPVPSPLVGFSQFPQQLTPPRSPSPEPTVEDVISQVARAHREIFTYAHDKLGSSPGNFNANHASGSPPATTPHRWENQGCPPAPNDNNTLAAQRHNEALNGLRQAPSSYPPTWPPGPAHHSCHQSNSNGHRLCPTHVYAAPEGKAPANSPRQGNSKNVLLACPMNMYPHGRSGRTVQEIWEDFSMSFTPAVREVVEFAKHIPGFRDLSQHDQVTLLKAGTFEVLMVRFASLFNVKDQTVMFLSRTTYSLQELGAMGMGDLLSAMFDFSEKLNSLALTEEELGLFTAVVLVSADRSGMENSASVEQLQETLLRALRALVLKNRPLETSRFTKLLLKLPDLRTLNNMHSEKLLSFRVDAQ
hgDAF-12 ag – H. glycines DAF-12 receptor agonists, primary screen, cell-based, luminescence, HEK293, GAL4 fusion, UAS-luciferase; Nuclear hormone receptor DAF-12 (Heterodera glycines), GAL4 fusion; HEK293 GAL4-hgDAF12 UAS-luciferase reporter, agonist luminescence; normalized to butyrate control; activation, % at 6.8 µM; 1.8% of 370,000 active; AID 687014, 2013;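 active = activation above a cutoff set at the mean of all screened compounds plus 3 SD, cut at about 10% in these data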;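 also: 0% = DMSO wells and 100% = sodium butyrate wells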
hcDAF-12 act – H. contortus DAF-12 nuclear receptor activators, primary screen, cell-based, luminescence, HEK293, lit1-tk-luc reporter; HEK293 hcDAF-12 lit1-tk-luc reporter; 0% DMSO, 100% Δ7-dafachronic acid; activation, % at 6.8 µM; 1.4% of 370,000 active; AID 652067, 2013;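 active = activation above the mean of all tested compounds plus 3 SD, cut at about 5.5% in these data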;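 also: 100% = response to 3 µM Δ7-dafachronic acid high control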
DAX1 conf – DAX1 (NR0B1) inhibitors relieving SF-1 repression, confirmation, cell-based, luminescence, HEK293T, full-length DAX-1, SF-1 activated StAR promoter. shares compounds with DAX1 inh-1. HEK293T StAR-promoter luciferase reporter, SF-1/DAX-1 repression. inhibition, % at 6.8 µM. 87% of 2,400 active;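 active = inhibition above the average of every tested compound plus 3 SD, cut at about 3.8% in these data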;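 also: 0% = DAX-1 cells with DMSO and 100% = no DAX-1 control cells with DMSO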
SF1 mutant ctr – StAR reporter signal changes without DAX1, counter-screen for DAX1 inhibitor project, cell-based, luminescence, AF-2 mutant SF-1, transactivation; AID 652136, 2013; 78% of 2,400 active; HEK293 StAR-luciferase, SF-1 AF2 mutant; shares compounds with DAX1 inh-1; inhibition, % at 6.8 µM;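 active = inhibition above the mean of all tested compounds plus 3 SD, cut at about 3% in these data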;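 also: 0% = DAX-1 transfected cells with DMSO and 100% = cells without DAX-1 with DMSO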
* hit, by the source's call; / = not tested or not shown; ! = a repeat was not active.

SMILES | ssDAF12 agonist | DAX1 inh-1 | DAX1 inh-2 | Rev-erbA mod | hgDAF-12 ag | hcDAF-12 act | others
Cc1ccnc(NC(=O)c2cccc3ccccc23)c1 | -1.3 | 1.6 | 0.5 | -1.1 | 4.8 | 0.8
COc1ccc(/C=N/NC(=O)c2cccs2)c2ccccc12 | -0.5 | 1.3 | 3.6 | 7.0 | 10.6* | 2.8
O=C(CC1(O)C(=O)Nc2ccccc21)c1ccccc1O (stereo not given) | 0.1 | 0.2 | -0.1 | 5.0 | 0.1 | 3.6
COc1cccc(/C=N/NC(=O)C(=O)N/N=C/c2cccc(OC)c2O)c1O | -1.0 | -0.8 | / | -12.6 | -0.1 | -0.7
O=C(NCc1ccccc1F)c1ccc2ccccc2n1 | -0.6 | -0.2 | 0.8 | 0.2 | 0.9 | 0.8
CC(C)Oc1ccc(CN2CCCC(CO)(Cc3ccccc3)C2)cc1CO (stereo not given) | -1.4 | -0.1 | -0.5 | 1.5 | -3.3 | -0.2
CSc1cccc(NC(=O)c2sc3nc4n(c(=O)c3c2C)CCC4)c1 | -1.1 | 5.1* | 0.9 | -0.8 | 2.6 | 0.2 | DAX1 conf=1.4;SF1 mutant ctr=2.3
CC[C@@H](CCCc1ccc(OC)cc1)CCC(=O)N(c1ccccc1)c1ccccc1 | -1.6 | 0.2 | / | -3.6 | -0.9 | -0.5
CC1CN(C(=O)N2c3ccccc3Sc3ccccc32)CC(C)O1 (stereo not given) | -1.7 | -0.5 | 0.2 | 2.4 | -3.1 | -2.4
O=C(NCc1ccccc1)c1cccc(COc2ccccc2Cl)c1 | -1.1 | -1.1 | -1.9 | 2.1 | 8.9 | 2.8
CCC1(O)CC2CN(CCc3c([nH]c4ccccc34)C(C(=O)OC)(c3cc4c(cc3OC)N(C=O)C3C(O)(C(=O)OC)C(OC(C)=O)C5(CC)C=CCN6CCC43C65)C2)C1 (stereo not given) | -0.5 | 5.2* | 2.5 | 1.1 | -6.8 | 1.7 | DAX1 conf=21.1*;SF1 mutant ctr=-6.2
CCc1cccc2c(C(=O)CN3C(=O)N(C)C4(CCCCC4)C3=O)c[nH]c12 | -1.2 | 7.9* | -0.1 | -3.8 | -5.7 | -3.1 | DAX1 conf=10.5*;SF1 mutant ctr=-1.2
COC(=O)C1=C(C)N(C)C(=NCc2ccc(OC)cc2)NC1c1cccc(F)c1 (stereo not given) | -1.3 | 0.1 | / | 1.1 | -1.5 | -0.7
Cc1cc(C)n(-c2ccc(C(=O)Nc3nc4ccccc4s3)cc2)n1 | 0.2 | 1.8 | 1.5 | 6.0 | 8.6 | 1.6
C/C(=N\NC(=O)c1ccoc1C)c1ccc(Br)s1 | -0.5 | 5.8* | 1.8 | -5.0 | 10.1 | 1.5 | DAX1 conf=1.5;SF1 mutant ctr=-0.1
O=C(Nc1ncc([N+](=O)[O-])s1)c1ccco1 | 0.7 | 6.5* | 1.0 | -1.7 | 8.1 | 4.3 | DAX1 conf=5.7*;SF1 mutant ctr=6.2*
Cc1ccc(NC(=S)NNC(=O)Nc2ccccc2)cc1 | 1.4* | 5.7* | 1.6 | -0.2 | 11.6* | 3.2 | DAX1 conf=5.6*;SF1 mutant ctr=2.5
CCc1cccc2c(=O)c(C(=O)N3CCCCCC3)c[nH]c12 | -1.6 | 1.0 | -0.2 | -3.9 | -2.2 | -0.7
Cc1cc(Cl)c2oc(C(=O)N(C)C3CCOC3)c(C)c2c1 (stereo not given) | -0.2 | 6.6* | 2.4 | 0.4 | 3.5 | -0.2 | DAX1 conf=7.5*;SF1 mutant ctr=2.2
O=c1oc2cc(O)ccc2cc1-c1nc2ccccc2o1 | 0.1 | 5.4* | / | -13.2 | 8.8 | 2.5 | DAX1 conf=6.4*;SF1 mutant ctr=3.3*
CN(C)c1ccc(-c2nc3ccccc3n2C)cc1 | 0.3 | 4.0* | -2.9 | -7.2 | 7.3 | 5.5
CCOC(=O)c1c(NC(=O)C2CCCN(S(=O)(=O)c3ccc(C)cc3)C2)sc2c1CCCC2 (stereo not given) | -0.7 | -0.2 | -0.8 | 3.7 | -2.3 | 1.9
CN(C)CCCNc1nc(-c2ccc(Cl)cc2)nc2ccccc12 | 0.3 | -0.8 | 1.1 | -4.8 | 1.6 | 3.1
COc1ccc(-c2ccnc3c(Br)c(C)nn23)cc1 | -0.6 | 4.8* | 0.9 | -1.2 | 2.4 | -1.0 | DAX1 conf=1.2;SF1 mutant ctr=1.9
COCC1CCN(C(=O)CCc2nnc(CCCCc3ccccc3)o2)CC1 | -1.7 | -0.3 | -0.9 | -1.2 | -2.3 | -1.6
SMILES | ssDAF12 agonist | DAX1 inh-1 | DAX1 inh-2 | Rev-erbA mod | hgDAF-12 ag | hcDAF-12 act | others
CC1CCCC(C)N1CC(O)COCc1ccccc1 (stereo not given) | -1.0 | 0.3 | -1.0 | 2.7 | -1.2 | -1.0
O=C(Nc1ccc(F)c(Cl)c1)c1csc([C@@H]2C[C@H](O)[C@@H](CO)O2)n1 | -1.0 | 4.7* | / | 12.8 | 1.6 | 3.0 | DAX1 conf=3.0;SF1 mutant ctr=2.2
CCCCN(CCCC)Cc1cc(=O)oc2cc(C)c(Cl)cc12 | -1.2 | -1.3 | / | 2.9 | 0.3 | 2.1
O=C1O[C@@H](CO)[C@H](O)[C@@H](O)[C@@H]1O | / | / | / | -2.7 | / | /
CCN1CCCC1CNC(=O)Cn1nc(C)n2c(cc3cc(F)ccc32)c1=O (stereo not given) | 0.0 | 0.7 | 1.4 | 1.8 | -1.3 | -0.5
Cc1[nH]c2ccc(C(=O)NC3CCC(C)CC3)cc2c1C (stereo not given) | -0.8 | 5.4* | 1.6 | -0.3 | 12.6* | 3.6 | DAX1 conf=6.8*;SF1 mutant ctr=3.3*
COc1ccc(Cc2c(-c3ccc(C)cc3)nc3ccc(Cl)cn23)c(C)c1 | 0.2 | 5.7* | / | -4.9 | 13.0* | 1.8 | DAX1 conf=6.5*;SF1 mutant ctr=4.9*
COc1cccc(-c2cc(C(=O)N3CCN(c4ccc(F)cc4)CC3)no2)c1 | -0.7 | 0.6 | 0.3 | -0.4 | -1.2 | -2.4
COc1ccc(NC(=O)c2cccs2)c([N+](=O)[O-])c1 | -0.9 | 0.6 | 0.6 | 0.5 | 7.8 | 2.8
O=C(Nc1ccc2[nH]ncc2c1)c1ccc(F)cc1 | -0.8 | 2.5 | 0.2 | -5.1 | 9.8 | -1.1
Cc1nn(-c2ccccc2)c2sc(C(=O)NCCc3ccccc3)cc12 | -2.0 | -1.0 | / | -1.3 | 5.1 | -0.1
Cc1ccc(-c2cc(C#N)c3n(c2=O)CCC3)cc1 | -1.2 | -0.4 | / | 0.4 | -1.1 | -1.0
CC(=O)Nc1cccc(-c2csc(Nc3ccccn3)n2)c1 | -0.5 | 4.5* | 1.6 | 8.4 | 7.5 | 5.1 | DAX1 conf=12.3*;SF1 mutant ctr=6.0*
CC(C)N1CCCCC(NC(=O)c2cccc(F)c2)C1=O (stereo not given) | -1.6 | -0.2 | / | 0.6 | 1.9 | 0.2
